Experimental findings from PubChem BioAssay (NCI) are described below.

The structures appear in SMILES notation. About 79,000 compounds went through this panel and 15% of them were active in at least one assay; those are over-represented in the sample as a whole. A number with no mark means an inactive call. Calls of active or inactive are those of the source. No stated cut-off is given here; in the data, active means growth inhibition above about 70%; inactive means the rest.

Assay [1] can be described thus: NCI Yeast Anticancer Drug Screen. Data for the rad50 strain (AID 155).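 Further: 0% = growth of vehicle-only cultures of the same strain.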 The settings on record: S. cerevisiae rad50 strain growth inhibition; at 50.0 µM; hits give high values. Summed up:
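Yeast carrying a defined DNA repair defect were exposed to test compounds, and growth was compared with vehicle-treated controls to give percent inhibition.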

Assay [2] in a line: NCI Yeast Anticancer Drug Screen. Data for the mec2-1 strain (AID 157). The settings on record: S. cerevisiae mec2-1 strain, at 50.0 µM, hits give high values. An outline of the steps: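 Mutant yeast (mec2-1) grown with compound; growth inhibition relative to vehicle control reported.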
Assay [3] can be described thus: NCI Yeast Anticancer Drug Screen. Data for the sgs1 mgt1 strain (AID 161).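 Further: 0% = growth of cultures given vehicle only.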 The settings on record: S. cerevisiae sgs1 mgt1 strain, at 50.0 µM, hits give high values. An outline of the steps: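 This yeast growth screen uses a strain with defined DNA-repair lesions; compound-treated growth is compared with vehicle-treated growth.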
Assay [4] is described as follows: NCI Yeast Anticancer Drug Screen. Data for the cln2 rad14 strain (AID 165).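 Further: 0% = growth equal to vehicle treated cultures.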 The settings on record: S. cerevisiae cln2 rad14 strain, at 50.0 µM, hits give high values. Summed up: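 Readout is yeast growth inhibition versus vehicle-treated controls, using a strain with cln2 and rad14 alterations exposed to compound.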
Assay [5] in a line: NCI Yeast Anticancer Drug Screen. Data for the bub3 strain (AID 167). The settings on record: S. cerevisiae bub3 mutant strain, at 50.0 µM, hits give high values. Summed up:
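Compounds were applied to a genetically altered yeast strain carrying a cell-cycle control defect. Growth inhibition was scored against vehicle-treated controls.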

Assay [6] in a line: NCI Yeast Anticancer Drug Screen. Data for the mlh1 rad18 strain (AID 175). The following applies: S. cerevisiae mlh1 rad18 strain growth inhibition; at 50.0 µM; hits give high values. An outline of the steps:
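Genetically defined yeast (DNA repair-deficient) exposed to compounds; growth inhibition determined relative to vehicle.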

Consider `CN(C)c1ccc2c(c1)C(O)c1ccccc1-2` (stereo not given), for which the growth inhibition was -7.3% in assay [1]; -6.55% in assay [2]; 1.1% in assay [3]; -0.65% in assay [4]; 19.4% in assay [5]; 0.7% in assay [6].

On to `Cc1c(C2CCC(=O)C2)c2ccccc2n1C` (stereo not given), for which the growth inhibition in assay [1] was -3.05%; in assay [2], -23.3%; in assay [3] it was -4.6%; in assay [4], 15.4%; in assay [5], 2.1%; in assay [6] it was 3.5%.

As for `C/C(=N/NC(N)=O)C1C2CC3C(C2Cl)C31` (stereo not given), the growth inhibition in assay [1] is 21.4%; in assay [2] it was -15.3%; in assay [3], -15.1%; in assay [4] it was -30.6%; in assay [5] it was 4.7%; in assay [6], -2.4%.

`Cc1ccnc(N(C)CCN2CCCCC2)c1`: the growth inhibition in assay [1] was 2.75%; in assay [2] it was 8.15%; in assay [3], 7.3%; in assay [4], -34.5%; in assay [5] it was 12.4%; in assay [6] it was -20.8%.

For the molecule `Cc1ccc(C(O)(c2ccc(C)cc2)C2CCCCC2=C(c2ccccc2)c2ccccc2)cc1` (stereo not given), the growth inhibition in assay [1] is 10.8%; in assay [2], 3.45%; in assay [3], -14.2%; in assay [4] it was -7.35%; in assay [5], -0.25%; in assay [6] it was 15.2%.

`O=C1NC(=O)c2ccc(Br)c3cccc1c23`: the growth inhibition was 17.9% in assay [1]; 18.9% in assay [2]; 16.1% in assay [3]; 21.6% in assay [4]; 19.9% in assay [5]; 1.75% in assay [6].

As for `CCc1ccccc1-n1[nH]c(C)c(C=N)c1=O`, the growth inhibition in assay [1] is -8.2%; in assay [2] it was -18.1%; in assay [3], -18.2%; in assay [4], -14.1%; in assay [5], -16.7%; in assay [6], -8.15%.

Take `N=c1c2c(ncn1N)CCN(Cc1ccccc1)C2`: the growth inhibition was -8.55% in assay [1]; 7.35% in assay [2]; -11.4% in assay [3]; -71.8% in assay [4]; -6% in assay [5]; -32.8% in assay [6].

As to `COCC(=O)c1ccccc1-c1ccccc1`, the growth inhibition was 13.6% in assay [1]; -2.65% in assay [2]; 3.15% in assay [3]; -4.1% in assay [4]; -11.2% in assay [5]; 0.85% in assay [6].

Take `CCCCCCCCCCCCCCCCS(=O)(=O)N/N=C/c1ccc2c(c1)OCO2`: the growth inhibition is 13.9% in assay [1]; 3% in assay [2]; 3.5% in assay [3]; 4.05% in assay [4]; -0.55% in assay [5]; -3.25% in assay [6].

Regarding `CCNCC(=O)Nc1ccccc1C(=O)OCC`, the growth inhibition in assay [1] is -2.7%; in assay [2], 14%; in assay [3], 0.2%; in assay [4], -22.5%; in assay [5], 8.6%; in assay [6], 10.1%.

For the molecule `COc1ccc(N2C(=O)c3c(C)ccc(C)c3C2=O)cc1`, the growth inhibition was -23.8% in assay [1]; 6.4% in assay [2]; 19.9% in assay [3]; -0.5% in assay [4]; -3.5% in assay [5]; 5.15% in assay [6].

Take `Nc1nc(=S)c2[nH]cnc2[nH]1`: the growth inhibition is -19.6% in assay [1]; -4.95% in assay [2]; -21.4% in assay [3]; -91.7% in assay [4]; 9.55% in assay [5]; -125% in assay [6].

Regarding `c1ccc2c(c1)C1CCCCCC21N1CCOCC1` (stereo not given), the growth inhibition is 18% in assay [1]; 1.05% in assay [2]; -14.4% in assay [3]; -5.45% in assay [4]; -30.4% in assay [5]; 7.6% in assay [6].

On to `CN=C/C(C(C)=O)=C(\C)O`, for which the growth inhibition in assay [1] is 4.1%; in assay [2], -0.05%; in assay [3], -4.85%; in assay [4] it was 3.6%; in assay [5], 8.5%; in assay [6], 0.65%.

On to `NC(=O)Cc1csc(Br)n1`, for which the growth inhibition in assay [1] is 12.9%; in assay [2], 0.8%; in assay [3], -6.2%; in assay [4], -32.2%; in assay [5], 15.4%; in assay [6], 7.9%.

As for `CCOc1c(F)ccc(F)c1-c1c(F)ccc(F)c1OCC`, the growth inhibition in assay [1] was -7.5%; in assay [2], -0.3%; in assay [3], 5.65%; in assay [4], 2.4%; in assay [5], 3.3%; in assay [6], -5.2%.

Take `CC(=O)OC12CC3CCC4C(CCC5(C)C(C(C)CCCC(C)C)CCC45)C3(C)CC1O2` (stereo not given): the growth inhibition in assay [1] is 71% (active); in assay [2], 48.4%; in assay [3] it was 69.8%; in assay [4], -1.2%; in assay [5], 14.3%; in assay [6] it was 42.2%.

Consider `CCOc1ccccc1NC(=O)c1ccc(Cl)cc1`, for which the growth inhibition in assay [1] was -9.8%; in assay [2], 18%; in assay [3], -6.75%; in assay [4] it was 5.35%; in assay [5], 14.3%; in assay [6], -4.6%.

For `CC1=C(CO)C(=O)O[C@@H]([C@@H](C)[C@H]2CC[C@H]3[C@@H]4C[C@H]5O[C@]56[C@@H](O)C=CC(=O)[C@]6(C)[C@H]4CC[C@]23C)C1`, the growth inhibition in assay [1] is 86.2% (active); in assay [2], 89.2% (active); in assay [3], 86.5% (active); in assay [4], 83.3% (active); in assay [5], 89.7% (active); in assay [6] it was 85% (active).
